{"source": "ChEMBL document CHEMBL2218924", "about": "“A broad activity screen in support of a chemogenomic map for kinase signalling research and drug discovery” (Biochem J, 2013)", "data": [{"molecular_target": "Tyrosine-protein kinase ABL2 (Homo sapiens) (UniProt P42684)", "sequence (P42684 whole entry)": "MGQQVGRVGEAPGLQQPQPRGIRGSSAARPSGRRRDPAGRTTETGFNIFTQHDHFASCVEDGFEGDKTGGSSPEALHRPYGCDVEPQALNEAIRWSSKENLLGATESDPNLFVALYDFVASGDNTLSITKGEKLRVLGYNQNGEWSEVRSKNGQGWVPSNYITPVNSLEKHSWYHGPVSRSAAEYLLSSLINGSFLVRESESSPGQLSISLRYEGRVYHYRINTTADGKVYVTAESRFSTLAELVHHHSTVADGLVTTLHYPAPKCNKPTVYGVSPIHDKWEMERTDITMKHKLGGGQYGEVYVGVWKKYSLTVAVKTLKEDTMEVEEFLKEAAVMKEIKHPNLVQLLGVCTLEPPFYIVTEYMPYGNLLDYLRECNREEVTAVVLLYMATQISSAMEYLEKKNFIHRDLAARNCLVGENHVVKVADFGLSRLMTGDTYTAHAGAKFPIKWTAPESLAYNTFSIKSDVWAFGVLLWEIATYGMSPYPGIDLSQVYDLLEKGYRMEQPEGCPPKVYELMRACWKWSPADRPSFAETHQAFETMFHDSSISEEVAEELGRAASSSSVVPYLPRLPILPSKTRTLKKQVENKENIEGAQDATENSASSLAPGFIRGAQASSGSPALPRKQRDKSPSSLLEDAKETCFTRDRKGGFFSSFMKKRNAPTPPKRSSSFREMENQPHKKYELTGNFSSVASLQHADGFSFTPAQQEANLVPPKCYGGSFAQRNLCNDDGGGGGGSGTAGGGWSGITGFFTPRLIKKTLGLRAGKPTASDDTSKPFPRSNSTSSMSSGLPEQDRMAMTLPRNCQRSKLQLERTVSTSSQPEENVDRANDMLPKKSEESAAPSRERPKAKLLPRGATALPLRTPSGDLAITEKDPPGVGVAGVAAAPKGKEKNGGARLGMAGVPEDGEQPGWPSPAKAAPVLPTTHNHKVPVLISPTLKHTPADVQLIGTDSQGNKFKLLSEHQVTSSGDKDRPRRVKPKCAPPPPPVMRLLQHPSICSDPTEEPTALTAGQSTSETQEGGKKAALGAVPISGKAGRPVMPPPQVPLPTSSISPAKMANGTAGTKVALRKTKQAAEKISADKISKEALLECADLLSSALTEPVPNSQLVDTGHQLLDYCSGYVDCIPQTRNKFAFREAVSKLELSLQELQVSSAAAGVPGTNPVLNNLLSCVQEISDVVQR", "settings": "at 1 µM", "units": {"residual activity": "%"}, "values": [{"smiles": "COc1ccc(CNc2nc(N(CCO)CCO)nc3c2ncn3C(C)C)cc1", "residual activity": 113}, {"smiles": "O=C1NC(=O)c2c1c1c3ccccc3[nH]c1c1[nH]c3cc(Br)ccc3c21", "residual activity": 109}, {"smiles": "O=C1Nc2cc(Br)ccc2/C1=C1/Nc2ccccc2/C1=N\\O", "residual activity": 16}, {"smiles": "Nc1nc(Nc2ccc(S(N)(=O)=O)cc2)nn1C(=S)Nc1c(F)cccc1F", "residual activity": -2}, {"smiles": "NC(=O)c1ccc2[nH]c(-c3ccc(Oc4ccc(Cl)cc4)cc3)nc2c1", "residual activity": 128}, {"smiles": "c1ccc(-c2n[nH]c3c2oc2ccccc23)cc1", "residual activity": 115}, {"smiles": "Oc1c2ccccc2c2c3c(cccc13)N=N2", "residual activity": 87}, {"smiles": "Cc1nc2cc3nc(-c4cccs4)cnc3cc2n1C", "residual activity": 95}, {"smiles": "Oc1ccc(-c2nc(-c3ccc(F)cc3)c(-c3ccncc3)[nH]2)cc1", "residual activity": 78}, {"smiles": "Oc1ccc(Nc2nc(-c3ccc(Cl)cc3)cs2)cc1", "residual activity": 101}, {"smiles": "CCN(CC)C(=O)c1ccc(Nc2nc(OCC3CCCCC3)c3nc[nH]c3n2)cc1", "residual activity": 52}, {"smiles": "O=C(Nc1cccc(Nc2cc(Nc3cccc(C(F)(F)F)c3)ncn2)c1)C1CC1", "residual activity": 92}, {"smiles": "C[C@@H](N)[C@H]1CC[C@H](C(=O)Nc2ccncc2)CC1", "residual activity": 107}, {"smiles": "CCC(=O)Nc1ccc2ncnc(Nc3cccc(Br)c3)c2c1", "residual activity": 96}, {"smiles": "CO[C@@H]1[C@H](N(C)C(=O)c2ccccc2)C[C@H]2O[C@]1(C)n1c3ccccc3c3c4c(c5c6ccccc6n2c5c31)C(=O)NC4", "residual activity": 77}, {"smiles": "COc1cc2ncnc(N3CCN(C(=O)Nc4ccc(Oc5ccccc5)cc4)CC3)c2cc1OC", "residual activity": 110}, {"smiles": "Nc1cccc(-c2cc3c(Oc4cccc(O)c4)ncnc3[nH]2)c1", "residual activity": -3}, {"smiles": "COc1ccc(C(=O)Nc2sc3c(c2C(N)=O)CCCC3)cc1OC", "residual activity": 126}, {"smiles": "O=C(Nc1cccc(Nc2nccc(Nc3cccc(C(F)(F)F)c3)n2)c1)C1CC1", "residual activity": 46}, {"smiles": "COc1cc2ncc(-c3ccccc3)nc2cc1OC", "residual activity": 99}, {"smiles": "O=C1NC(=O)/C(=C\\c2ccc3nccnc3c2)S1", "residual activity": 89}, {"smiles": "O=C1NC(=O)/C(=C/c2ccc3c(c2)OC(F)(F)O3)S1", "residual activity": 94}, {"smiles": "Nc1ccc2ncnc(NCCc3ccc(Oc4ccccc4)cc3)c2c1", "residual activity": 104}, {"smiles": "Cc1ccc(NC2=CC(=O)c3sc(C)nc3C2=O)cc1", "residual activity": 122}, {"smiles": "Oc1n[nH]c2nnc(-c3c(-c4ccccc4)nn4ccccc34)cc12", "residual activity": 95}, {"smiles": "COc1ccc(OC)c2c(=S)c3ccccc3[nH]c12", "residual activity": 116}, {"smiles": "N#CCCc1ccc2c(c1)-c1[nH]c3ccc([N+](=O)[O-])cc3c1CC(=O)N2", "residual activity": 48}, {"smiles": "Cc1cc(Nc2nc(-c3ccccc3)nc3ccccc23)n[nH]1", "residual activity": 33}, {"smiles": "CC(=O)c1ccc(N2CCOCC2)cc1O", "residual activity": 110}, {"smiles": "c1ccc(-c2n[nH]cc2-c2ccnc3ccccc23)nc1", "residual activity": 64}]}]}
